PubChem BioAssay (EPA / NIEHS)
Records with an inconclusive call do not appear. Calls of active or inactive are those of the source. The calls were made as follows: active = hit-call score of the fitted dose curve at least 0.9, where 1 is the maximum; inconclusive = response in the unintended direction; inactive = score below 0.9.

Key:
[1] = ATG_XTT_Cytotoxicity: Cytotoxicity Assessment in the Attagene TRANS-FACTORIAL HepG2 Assay (AID 2283584)
Outline: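 HepG2 human liver cells, transiently transfected with multiple GAL4-UAS reporter units, were dosed and read at 24 h by XTT as cell number. Loss of signal was fitted relative to DMSO negative control baseline.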

[2] = TOX21_p53_BLA_p2_viability: Viability Assessment in the Tox21 HCT-116 p53 Agonism Beta-lactamase Assay, Phase 2 (AID 2283591);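 also: compound exposure lasted 16 h at 37 °C; actives lower the ATP signal meaning cytotoxicity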
Outline: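 HCT116 p53-bla cells, 4000/well, dosed after 5 h plating (217-fold dilution of DMSO stocks) and incubated 16 h at 37C. Viability taken as cellular ATP by CellTiter-Glo luminescence after 30 min RT; signal loss marks cytotoxicity.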

[3] = biological target: Cellular tumor antigen p53 (Homo sapiens) (UniProt P04637); assay: TOX21_p53_BLA_p2_ratio: Tox21 HCT-116 p53 Agonism Beta-lactamase Assay, Ratio, Phase 2 (AID 2283592)
Chain of Cellular tumor antigen p53 (Homo sapiens) (P04637 whole entry, looked up): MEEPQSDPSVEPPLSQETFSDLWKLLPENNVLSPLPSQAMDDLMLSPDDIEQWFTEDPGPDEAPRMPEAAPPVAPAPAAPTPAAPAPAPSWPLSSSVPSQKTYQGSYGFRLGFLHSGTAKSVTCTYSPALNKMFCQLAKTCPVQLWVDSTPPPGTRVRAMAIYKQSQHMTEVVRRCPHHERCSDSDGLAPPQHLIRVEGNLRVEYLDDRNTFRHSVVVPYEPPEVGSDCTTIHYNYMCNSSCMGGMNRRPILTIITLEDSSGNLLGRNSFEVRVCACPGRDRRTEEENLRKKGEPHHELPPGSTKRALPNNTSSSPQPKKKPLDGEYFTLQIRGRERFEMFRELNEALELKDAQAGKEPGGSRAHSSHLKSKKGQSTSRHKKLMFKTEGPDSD
Outline: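 Ratio endpoint: beta-lactamase cleavage of CCF4-AM, blue (460 nm) over green (530 nm). HCT116 reporter line; 16 h treatment, 37C; substrate 2 h RT.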

[4] = biological target: Cellular tumor antigen p53 (Homo sapiens) (UniProt P04637); assay: TOX21_p53_BLA_p3_ratio: Tox21 HCT-116 p53 Agonism Beta-lactamase Assay, Ratio, Phase 3 (AID 2283596)
Outline: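 Cells were seeded at 4000/well, rested 5 h at 37C, then dosed with DMSO compound solutions (217-fold dilution) for 16 h. CCF4-AM substrate was loaded for 2 h at room temperature, and the 460/530 nm emission ratio was fitted for gain of signal versus DMSO.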

[5] = biological target: Cellular tumor antigen p53 (Homo sapiens) (UniProt P04637); assay: TOX21_p53_BLA_p5_ratio: Tox21 HCT-116 p53 Agonism Beta-lactamase Assay, Ratio, Phase 5 (AID 2283599)
Outline: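 HCT-116 p53-bla cells (4000/well) plated 5 h, dosed with compound (217-fold DMSO dilution) for 16 h at 37 C; CCF4-AM substrate 2 h at room temperature. Activity is the 460/530 nm emission ratio (405 nm excitation), fitted in gain-of-signal direction versus DMSO.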

[6] = TOX21_p53_BLA_p3_viability: Viability Assessment in the Tox21 HCT-116 p53 Agonism Beta-lactamase Assay, Phase 3 (AID 2283593);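 also: cells exposed to compound for 16 h before reading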
Outline: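 HCT116 cells, 4000/well, dosed 5 h after plating by pin transfer (217-fold dilution from DMSO stock) and incubated 16 h at 37C, 5% CO2. Viability read as ATP luminescence with CellTiter-Glo after 30 min at room temperature.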

[7] = biological target: Cellular tumor antigen p53 (Homo sapiens) (UniProt P04637); assay: TOX21_p53_BLA_p4_ratio: Tox21 HCT-116 p53 Agonism Beta-lactamase Assay, Ratio, Phase 4 (AID 2283601)
Outline: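 HCT-116 p53 beta-lactamase reporter cells (4000/well) preincubated 5 h, then compound (217-fold dilution of DMSO stock) for 16 h at 37C. CCF4-AM substrate added 2 h at room temperature; 460/530 nm emission ratio fitted upward versus DMSO.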

[8] = TOX21_p53_BLA_p5_viability: Viability Assessment in the Tox21 HCT-116 p53 Agonism Beta-lactamase Assay, Phase 5 (AID 2283600)
Outline: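 Luciferase-coupled ATP quantitation of cells treated for 16 h (37C, 5% CO2) with test chemicals delivered in DMSO via a 217-fold dilution; 4000 cells/well; reagent incubated 30 min at room temperature before luminescence reading.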

[9] = TOX21_p53_BLA_p4_viability: Viability Assessment in the Tox21 HCT-116 p53 Agonism Beta-lactamase Assay, Phase 4 (AID 2283597);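 also: hits lower the luminescence signal meaning cytotoxicity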
Outline: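 Cytotoxicity was inferred from loss of CellTiter-Glo luminescence. HCT116 cells had been dosed with compounds after 5 h plating, incubated 16 h at 37C and 5% CO2, and exposed to the CCF4-AM substrate for 2 h.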

Measured: outcome

CC/C=C\C#N
inactive: [1] | [2] | [3] | [4] | [5]

CCCCCCC(C)O (centres undefined)
not listed: [8] | [9]
inactive: all other assays above

NC(=O)c1cccnc1
not listed: [9]
inactive: all other assays above

CC(=O)c1ccc(O)cc1
not listed: [9]
inactive: all other assays above

CC(=O)OC/C=C(C)/C=C/C=C(C)/C=C/C1=C(C)CCCC1(C)C
not listed: [4] | [9]
inactive: all other assays above

CCNC(=S)NCC
not listed: [6]
inactive: all other assays above

O=C(O)C1=NN(c2ccc(S(=O)(=O)O)cc2)C(=O)C1
not listed: [6] | [9]
inactive: all other assays above

CC(C)OB(OC(C)C)OC(C)C
not listed: [5] | [6] | [7]
inactive: all other assays above

NC(=O)NC(N)=O
not listed: [9]
inactive: all other assays above

CC(=O)CCC=C(C)CCC=C(C)C
not listed: [6]
inactive: all other assays above

CCOC(=O)CC1(C)OCC(C)O1 (centres undefined)
not listed: [4] | [7] | [9]
inactive: all other assays above

CC(=O)CC(=O)N(C)C
not listed: [6] | [8]
inactive: all other assays above

CCC(C)(C)c1cc(O)c(C(C)(C)CC)cc1O
not listed: [9]
inactive: all other assays above

CC12CCC(C1)C(C)(C)C2O (centres undefined)
not listed: [5] | [9]
inactive: all other assays above

C=C1CC/C=C(\C)CC[C@@H]2[C@@H]1CC2(C)C
not listed: [4] | [8] | [9]
inactive: all other assays above

CCOC(=O)C=Cc1ccccc1
not listed: [7] | [9]
inactive: all other assays above

c1ccc(OCCOc2ccccc2)cc1
not listed: [9]
inactive: all other assays above

CCCCOCCOC(=O)c1ccccc1C(=O)OCCOCCCC
not listed: [5] | [8] | [9]
inactive: all other assays above

CC(C)C(=O)OCC=Cc1ccccc1
not listed: [6] | [9]
inactive: all other assays above

CCCc1ccc(O)cc1
not listed: [4] | [8]
inactive: all other assays above

c1ccc2scnc2c1
not listed: [9]
inactive: all other assays above

CCCCCC1C(=O)CCC1CC(=O)OC (centres undefined)
not listed: [9]
inactive: all other assays above

CC(C)CCOC(=O)CC(C)C
not listed: [3] | [8] | [9]
inactive: all other assays above

OC[C@@H](O)[C@H](O)[C@@H](O)[C@@H](O)CO
not listed: [2] | [7] | [9]
inactive: all other assays above
